Experimental data published in PubChem BioAssay AID1159524 (National Center for Advancing Translational Sciences (NCATS), 2015).
Out of some 410,000 compounds screened, about 5,100 (1.2%) were called active. Entries that show only a call come without a potency. Inconclusive results (about 8%) are left out. Calls follow the shape of the full dose curve; tested in HEK293T cells. The full list was thinned out, with actives kept by preference.

Test: High Throughput Screening for Foot and Mouth Disease Virus Antivirals; also: read-out not given here; nearly all actives have a fitted effect of over 45% in size
Conditions: FMDV antiviral cell-based qHTS; series mostly up to 57.9 µM
Potency is read from the fitted curve at half-maximal effect.

| Compound | Potency |
| --- | --- |
| CC(=O)Nc1cc(C(=O)N2CCc3c(Cl)cccc3C2)cc2ncn(CCc3ccccn3)c12 | inactive |
| C=CCN1C(=O)NC(=O)/C(=C/c2ccc(OCC(=O)Nc3ccc(C)cc3)cc2)C1=O | inactive |
| O=C(CC(c1cccs1)N1Cc2ccccc2C1=O)Nc1ccc(F)cc1F (stereo not drawn) | inactive |
| CCC1CCCCN1S(=O)(=O)c1ccc(NC(=O)c2cc(=O)c3ccccc3o2)cc1 (stereo not drawn) | 20 µM (active) |
| COC(=O)c1cnc(N2CCN(c3ccccc3OC)CC2)c2ccccc12 | inactive |
| COc1cn(CC(=O)Nc2cccc(C)c2C)c(CN2CCCCC2)cc1=O | inactive |
| Cc1c(C(=O)OC(C)C)sc(NC(=O)c2cccnc2)c1C#N | inactive |
| COc1ccc2c3c1OC1CC(O)C=C[C@@]31CCN(C)C2 (stereo partly drawn) | inactive |
| COc1ccc(CN(C)CCn2cc(C(=O)N3CCSCC3)nn2)cc1C | inactive |
| O=C(c1cc(C(F)(F)F)cc(C(F)(F)F)c1)N1CCC2(CC1)CN(c1ccncc1)C2 | inactive |
| CCOC(=O)C1CCN(C(=O)Nc2cccc(OC)c2)CC1 | inactive |
| Cc1ccc(S(=O)(=O)n2nc(-c3ccc(Cl)cc3)nc2NCc2ccccc2)cc1 | inactive |
| CN(C)CCc1c[nH]c2ccc(Cn3cncn3)cc12 | inactive |
| CCOc1ccccc1N(C)C(=O)c1cc2c(s1)-c1ccccc1OC2 | inactive |
| Cc1cc(C)n(CC(C)NCc2c(C(=O)N3CCOCC3)nc3c(C)cccn23)n1 (stereo not drawn) | inactive |
| COC(=O)CCNc1ccc2c(c1)OCCO2 | 11.2 µM (active) |
| Cc1cc(C(=O)COC(=O)c2cccs2)c(C)n1-c1c(C)n(C)n(-c2ccccc2)c1=O | inactive |
| COc1cccc(CN(C)CC(=O)NCc2ccccc2Cl)c1OC | inactive |
| CC(=O)c1c(C)[nH]c(C(=O)OCC(=O)NCCC(C)C)c1C | inactive |
| COCC(=O)N1CCC2(CCCN(c3ccccc3)C2)CC1 | inactive |
| Cn1c(=O)c(-c2ccccc2)nc2cnc(N3CCNCC3)nc21 | inactive |
| CC(=O)Nc1ccccc1-c1nc(CNC(=O)c2ccc(Cl)cc2)c(C)o1 | inactive |
| Cc1c(O)cc(O)c2c(=O)c(-c3ccc(O)cc3)coc12 | inactive |

| Compound | Potency |
| --- | --- |
| CC(C)(c1ccc(OC[C@@H]2CO2)cc1)c1ccc(OC[C@H]2CO2)cc1 | inactive |
| CCCc1ccc(-c2c(C)sc(NC(=O)c3ccnn3C)c2C#N)cc1 | 15.8 µM (active) |
| COc1cccc(Cn2c(=O)c(-c3ccccc3)nc3cnc(OC)nc32)c1 | inactive |
| c1cnc(NC2C3CC4CC(C3)CC2C4)nc1 (stereo not drawn) | inactive |
| CCOC(=O)c1c(C)[nH]c(C)c1S(=O)(=O)N(C)CC(=O)N1CCN(c2ccccc2)CC1 | inactive |
| Cn1nccc1C(=O)NCC1CCC2(CCN(Cc3c(O)ccc4ccccc34)CC2)O1 (stereo not drawn) | inactive |
| CCn1cc(C(=O)N2CCN(c3cc(C)ccc3C)CC2)c(=O)c2cc(S(=O)(=O)N(C)C3CCCCC3)ccc21 | inactive |
| CCOc1ccc(C(=O)c2cn(Cc3ccc(F)cc3)c3ccc(F)cc3c2=O)cc1 | inactive |
| Cc1ccc2nc(NC(=O)C3CCN(S(=O)(=O)c4ccc5c(c4)oc(=O)n5C)CC3)sc2c1 | 12.6 µM (active) |
| NCCC(=O)c1ccccc1N | inactive |
| Cc1ccc(CNC(=O)c2c(O)nc3c(C)cccn3c2=O)cc1 | inactive |
| CCC(=O)N1CCc2cc(S(=O)(=O)NC(Cc3ccccc3)C(=O)NCc3ccc(C)cc3)ccc21 (stereo not drawn) | inactive |
| CC(=O)Nc1ccc(C(=O)NNC(=O)CCCCC(=O)NNC(=O)c2ccc(NC(C)=O)cc2)cc1 | inactive |
| CC(=O)Nc1ccc(C(=O)Nc2nc(-c3cc(C)n(Cc4ccccc4)c3C)cs2)cc1 | 22.4 µM (active) |
| COc1cc(C(=O)NNC(=O)c2ccc(S(=O)(=O)N3CCCCC3)cc2)cc(OC)c1OC | inactive |
| COc1ccc(OC)c(NC(=O)c2ccc3c(c2)C(=O)N(c2ccc(OC(C)=O)cc2)C3=O)c1 | inactive |
| CN(C)c1ccc(-c2nc(NCCN3CCOCC3)c3ccccc3n2)cc1 | inactive |
| COc1ccccc1-c1ccc(C(=O)N(C)C(C)c2ccon2)c(N2CCN(c3ccccc3F)CC2)n1 (stereo not drawn) | inactive |
| CCCc1nc2scc(-c3ccc(C)cc3)c2c(=O)n1N | inactive |
| O=C(Nc1nc(-c2ccc3c(c2)OCO3)cs1)c1ccncc1 | 15.8 µM (active) |
| CC(=O)Oc1c2c(c3c(c1CC=C(C)C)O[C@@]14C(=CC5CC1C(C)(C)OC4(C/C=C(\C)C(=O)O)C5=O)C3=O)OC(C)(CCC=C(C)C)C=C2 (stereo partly drawn) | 20 µM (active) |
| Cc1cccc(-n2ncc(C(=O)N3CCC(C)CC3)c2C2CCN(C(=O)OC(C)(C)C)CC2)c1 | inactive |
| Cn1c(=O)c2c(nc(OCc3cccnc3)n2Cc2ccccc2)n(C)c1=O | inactive |

| Compound | Potency |
| --- | --- |
| CC(=O)c1ccc(NC(=O)CSc2nc(-c3ccccc3F)nc3c2c(=O)n(C)c(=O)n3C)cc1 | inactive |
| CCC(C)(C)NC(=O)CN(C(=O)C(=O)Nc1ccc2c(c1)OCCO2)C(C)(C)CC | inactive |
| COc1ccc(C2Nc3ccccc3C(=O)N2c2ccc(Cl)cc2)cc1Cn1cc([N+](=O)[O-])cn1 (stereo not drawn) | 100 µM (active) |
| COCC(C)NS(=O)(=O)c1ccc(N2CCCCS2(=O)=O)cc1 (stereo not drawn) | inactive |
| Cc1ccc(S(=O)(=O)c2cn(Cc3ccccc3)c3cc(N4CCCC4)c(F)cc3c2=O)c(C)c1 | inactive |
| COc1ccc(CCNC(=O)c2ccc3c(c2)sc2nc(-c4ccc(C)cc4)cn23)cc1OC | inactive |
| CN(C)C1CN(Cc2cn(Cc3ccccc3)nn2)S(=O)(=O)C1 (stereo not drawn) | inactive |
| OC(CN=c1sc2ccccc2n1CC(O)COc1ccccc1)COc1ccccc1 (stereo not drawn) | 20 µM (active) |
| C=CCSSCC=C | inactive |
| COc1ccc(C2=Nn3c(nnc3-c3ccccc3OC)SC2)cc1OC1CCCC1 | 14.1 µM (active) |
| Cc1ccccc1C(=O)NCc1nc(-c2ccc(Cl)cc2)no1 | inactive |
| COc1cc(=O)n2c(c1C(=O)NC(C)c1ccco1)CCN(Cc1cc(C)cc(C)c1)CC2 (stereo not drawn) | inactive |
| Cc1cccc(NC(=O)Cn2cc(S(=O)(=O)Cc3ccccc3Cl)c3ccccc32)c1 | inactive |
| N[C@H](Cc1o[nH]c(=O)c1Cl)C(=O)O | inactive |
| O=C(CSc1c2c(nc3ccc(Cl)cc13)CCCC2)NCc1ccco1 | 25.1 µM (active) |
| CCOC(=O)N1CCC(N2CCOc3ccc(CN4CCC(O)(c5cccnc5)CC4)cc3C2)CC1 | inactive |
| CCOC(=O)c1cc2cc(-c3c(C(=O)OCC)oc4cc(O)cc(O)c4c3=O)ccc2o1 | 31.6 µM (active) |
| O=C(NCCN1CCOCC1)c1cnn(-c2nccc(-c3cccs3)n2)c1C1CC1 | inactive |
| CCOC(=O)C1=C(c2ccccc2)NC(=O)NC1c1cc(OC)c(OC)cc1OC (stereo not drawn) | inactive |
| CC1CCC(N2CC(=O)N(CCC3=CCCCC3)C(c3ccc(F)cc3)C2=O)CC1 (stereo not drawn) | inactive |
| O=C(c1csnn1)N1CCC2(CC1)CN(c1ncccn1)C2 | inactive |
| Cc1cc(C)c2oc(-c3cccc(NC(=O)c4cccc(F)c4)c3C)nc2c1 | inactive |
